From PubChem BioAssay (NCATS) come the findings set out here.

“And” between values parts separate entries of the source, which are not always exact repeats. Equal entries are not always repeated. Records with an inconclusive call do not appear. The source made the active and inactive calls. Calls follow the shape of the dose curve; as a rule, active = well fitted activation curve with a large enough effect; inconclusive = small, poorly fitted or top-dose-only effect; inactive = no such curve, though single readings can be large or run the other way.
Potency is read from the fitted curve at half-maximal effect.

For the assay, the target named is Cellular tumor antigen p53 (Homo sapiens) (UniProt P04637). Briefly: Primary qHTS for small molecule compounds that upregulate eGFP-tagged delta133p53alpha (in N-terminal) cells. (AID 2060322). Also: nearly all actives have a fitted effect of over 75% in size.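 As to activation: series mostly up to about 56 µM; 0% = DMSO vehicle and 100% = reference activator.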 The following applies: NCI-H358 eGFP-delta133p53alpha fluorescence, 24 h; activation: stronger effect = higher value. The method in brief: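 NCI-H358 cells pre-induced 24 h with 10 ng/ml doxycycline to express N-terminal eGFP-delta133p53alpha, then dosed 24 h at 37C without doxycycline; fixed, Hoechst-stained, GFP intensity by laser scanning cytometry, normalized to DMSO (0%) and 57.5 uM 5-azacytidine (100%).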
Chain of Cellular tumor antigen p53 (Homo sapiens) (P04637 whole entry, looked up): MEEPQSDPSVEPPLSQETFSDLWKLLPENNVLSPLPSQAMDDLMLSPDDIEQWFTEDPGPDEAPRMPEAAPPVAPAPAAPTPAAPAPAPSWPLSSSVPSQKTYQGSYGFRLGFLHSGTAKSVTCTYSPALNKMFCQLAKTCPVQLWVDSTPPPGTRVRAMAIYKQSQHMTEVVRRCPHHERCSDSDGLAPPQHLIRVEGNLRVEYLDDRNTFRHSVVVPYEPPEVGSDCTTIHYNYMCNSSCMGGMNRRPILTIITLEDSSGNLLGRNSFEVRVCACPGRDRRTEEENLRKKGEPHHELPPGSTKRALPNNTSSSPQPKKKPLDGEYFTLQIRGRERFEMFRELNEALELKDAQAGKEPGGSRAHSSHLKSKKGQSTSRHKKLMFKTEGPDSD
In general terms: qHTS replaces the single test concentration by a dilution series.
In the case of `CCOC1OC(=O)C[C@H]1NC(=O)[C@@H]1CCCN1C(=O)[C@@H](NC(=O)c1ccc(N)c(Cl)c1)C(C)(C)C` (stereo not given in full), the activation is 110% (inactive).

With `COc1ccc(CCC(C)=O)cc1`, the activation was -5.86% (inactive).

As to `O=C(CCCCC(=O)Nc1c(I)cc(I)c(C(=O)O)c1I)Nc1c(I)cc(I)c(C(=O)O)c1I`, the activation is 2.82% (inactive).

For the molecule `O=C(O)C1(C(=O)O)CCC1.[NH2-].[NH2-].[Pt+2]`, the activation was 0.565% (inactive).

For `CCN(CC)CCOC(=O)C(Cc1cccc2ccccc12)CC1CCCO1` (stereo not given), the activation was -0.837% (inactive).

For `O=C1C(=O)c2ccccc2C(O)=C1C1CCC(c2ccc(Cl)cc2)CC1` (stereo not given), the activation is -33.3% (inactive).

Consider `CCC(Sc1nnc2c(n1)[nH]c1ccccc12)C(=O)N1c2ccccc2Sc2ccccc21` (stereo not given), for which the activation is 12.3% (inactive).

Regarding `C=CC1=C(C(=O)O)N2C(=O)[C@@H](NC(=O)C(=NO)c3csc(N)n3)[C@H]2SC1`, the activation is -4.61% (inactive).

Consider `CCOC(=O)C(C#N)=C(c1ccccc1)c1ccccc1`, for which the activation was -3.35% (inactive).

As to `C/C(=C1\CCOC(=O)S1)N(C=O)Cc1cnc(C)nc1N`, the activation is -5.86% (inactive).

On to `OC[C@]1(O)OC[C@@H](O)[C@H](O)[C@@H]1O`, for which the activation was -16.7% (inactive).

Consider `CC(=O)N(CC(O)CN(C(C)=O)c1c(I)c(C(=O)NCC(O)CO)c(I)c(C(=O)NCC(O)CO)c1I)c1c(I)c(C(=O)NCC(O)CO)c(I)c(C(=O)NCC(O)CO)c1I` (stereo not given), for which the activation was -16.7% (inactive).

As to `NCCC(O)(P(=O)(O)O)P(=O)(O)O`, the activation was -6.21% (inactive).

As for `C[C@H]1O[C@@H](O[C@H]2CC[C@@]3(C)[C@H](CC[C@@H]4[C@@H]3C[C@@H](O)[C@]3(C)[C@@H](C5=CC(=O)OC5)CC[C@]43O)C2)C[C@H](O)[C@@H]1O[C@H]1C[C@H](O)[C@H](O[C@H]2C[C@H](O)[C@H](O[C@@H]3O[C@H](CO)[C@@H](O)[C@H](O)[C@H]3O)[C@@H](C)O2)[C@@H](C)O1`, the Potency was 1.55 µM (active).

In the case of `O=C(C1CCCCC1)N1CC(=O)N2CCCc3ccccc3C2C1` (stereo not given), the activation was 4.18% (inactive).

For the molecule `C/C(=N/NC(=O)c1ccncc1)C(=O)O`, the activation was 7.34% (inactive).

For the molecule `CC(CNC1CCCCC1)OC(=O)c1ccccc1` (stereo not given), the activation is -9.21% (inactive).

On to `OCCCc1ccccc1`, for which the activation was -6.21% (inactive).

Take `Cc1c(C(C)C)c(=O)n(-c2ccccc2)n1C`: the activation is -13.4% (inactive).

For `c1ccc(OCc2ccc(CCCN3CCOCC3)cc2)cc1`, the activation was -7.53% (inactive).

Regarding `NS(=O)(=O)c1cc2c(cc1Cl)NC(CSCc1ccccc1)=NS2(=O)=O`, the activation is -16.7% (inactive).

As for `O=C(Nc1ncc([N+](=O)[O-])s1)c1cccs1`, the activation was 10% (inactive).

On to `O=C(O)c1ccnc2cc(C(OCCCN3CCCCC3)c3ccccc3Cl)[nH]c12` (stereo not given), for which the activation is 1.12% (inactive).

As to `CN(C)CCc1c[nH]c2ccc(Cn3cncn3)cc12`, the Potency is 21.7 µM (active).

As for `O[C@@H]1CO[C@H]2[C@@H]1OC[C@@H]2O`, the activation was -14.2% (inactive).

On to `Oc1cccc2[nH]ccc12`, for which the activation is -5.08% (inactive).

Take `CNCC[C@@H](Oc1ccccc1C)c1ccccc1`: the activation was -17.6% (inactive).

As to `CO[C@H]1O[C@@H]2O[C@@]3(C)CC[C@@H]4[C@@H](C)CC[C@@H]([C@H]1C)[C@@]24OO3`, the activation was 20% (inactive).

For the molecule `COc1cccc(N(C)C(=S)Oc2ccc3c(c2)CCCC3)n1`, the activation is 25.4% (inactive) and -4.03% (inactive).

With `COc1cc(NS(=O)(=O)c2ccc(N)cc2)nc(OC)n1`, the activation is -0.195% (inactive).

For `N#CSCC(=O)O`, the activation was 1.69% (inactive).

Regarding `O=C(c1cccc(Br)c1)N1CCC(N2CCCC2)CC1`, the activation was -15.6% (inactive).

For `CCC(=O)OCC(=O)[C@@]1(OC(=O)CC)[C@@H](C)C[C@@H]2[C@H]3CCC4=CC(=O)C=C[C@]4(C)[C@@]3(F)[C@@H](O)C[C@@]21C`, the activation was 3.16% (inactive).

Regarding `CC[C@H](C)[C@H](N)C(=O)O`, the activation is -22% (inactive).

With `CCOC(=O)c1ccccc1O`, the activation is -2.51% (inactive).

As for `COc1cc2c(cc1OC)[C@@H]1Cc3ccc(OC)c(OC)c3CN1CC2`, the activation was 19.3% (inactive).

As for `CC(=O)N[C@H]1[C@@H]([C@H](O)[C@H](O)CO)OC(C(=O)O)=C[C@@H]1N=C(N)N`, the activation is -10.7% (inactive).

`COc1cc2c(cc1O)CCC1C2CC[C@@]2(C)C1CC[C@@H]2O` (stereo not given in full): the activation is 27.6% (inactive).

For the molecule `CO[C@H]1/C=C\O[C@@]2(C)Oc3c(C)c(O)c4c(O)c(c5c(nc6cc(C)ccn65)c4c3C2=O)NC(=O)/C(C)=C\C=C/[C@H](C)[C@H](O)[C@@H](C)[C@@H](O)[C@@H](C)[C@H](OC(C)=O)[C@@H]1C`, the activation was -1.91% (inactive).

As for `Clc1ccc(-c2nc3sccn3c2C=NOCc2ccc(Cl)c(Cl)c2)cc1`, the activation was -15.4% (inactive).
